Article PMC4336329 (PLoS ONE, 2015)
The campaign covered roughly 310,000 compounds. About 14,000 (4.5%) showed an effect of 50% or more. Effects have a minus sign here. The list comes from a sample in which strong results are over-represented; it also holds similar structures and randomly drawn compounds.

Molecular target: human ether-à-go-go-related gene (hERG) potassium channel (human, UniProt Q12809)
Assay: primary screen, population patch clamp on CHO cells stably expressing hERG; higher = less effect of the substance
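Further: peak tail current of the secondary pulse compared with the same well before compound.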

Sequence of human ether-à-go-go-related gene (hERG) potassium channel (Q12809 whole entry, looked up): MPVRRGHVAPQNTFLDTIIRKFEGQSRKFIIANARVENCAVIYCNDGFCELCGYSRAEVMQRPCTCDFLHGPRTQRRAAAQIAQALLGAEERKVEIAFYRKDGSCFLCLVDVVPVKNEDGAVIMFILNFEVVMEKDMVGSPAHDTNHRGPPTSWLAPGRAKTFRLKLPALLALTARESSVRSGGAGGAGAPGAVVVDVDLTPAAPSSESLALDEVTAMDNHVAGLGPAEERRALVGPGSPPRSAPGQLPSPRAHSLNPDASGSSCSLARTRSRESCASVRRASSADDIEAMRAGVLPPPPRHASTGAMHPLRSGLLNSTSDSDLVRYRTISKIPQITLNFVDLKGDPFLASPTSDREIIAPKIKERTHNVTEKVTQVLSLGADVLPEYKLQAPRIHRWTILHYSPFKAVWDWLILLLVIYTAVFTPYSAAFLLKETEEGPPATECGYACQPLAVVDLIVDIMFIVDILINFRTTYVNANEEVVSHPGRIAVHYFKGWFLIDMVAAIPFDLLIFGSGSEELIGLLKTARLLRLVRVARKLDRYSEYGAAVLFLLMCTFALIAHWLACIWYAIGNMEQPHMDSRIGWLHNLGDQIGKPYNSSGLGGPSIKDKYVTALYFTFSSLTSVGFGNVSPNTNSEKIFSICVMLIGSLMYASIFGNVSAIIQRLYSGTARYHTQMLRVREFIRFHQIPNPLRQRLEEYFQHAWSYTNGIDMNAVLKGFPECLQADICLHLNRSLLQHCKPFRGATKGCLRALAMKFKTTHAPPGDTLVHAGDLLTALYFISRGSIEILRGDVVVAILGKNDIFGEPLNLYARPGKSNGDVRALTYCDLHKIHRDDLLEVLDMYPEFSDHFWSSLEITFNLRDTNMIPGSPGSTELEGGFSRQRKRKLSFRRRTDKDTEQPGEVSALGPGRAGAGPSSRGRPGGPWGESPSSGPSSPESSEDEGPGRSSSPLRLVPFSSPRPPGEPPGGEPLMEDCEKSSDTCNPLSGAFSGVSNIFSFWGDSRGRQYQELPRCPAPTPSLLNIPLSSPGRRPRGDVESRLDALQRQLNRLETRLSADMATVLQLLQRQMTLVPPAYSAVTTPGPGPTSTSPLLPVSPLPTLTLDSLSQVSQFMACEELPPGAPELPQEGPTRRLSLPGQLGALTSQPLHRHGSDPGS

SMILES	hERG current change (%, negative = inhibition) at 10uM
COc1ccc2[nH]cc(C(=O)CN3CCC(C)CC3)c2c1	-5.75%
O=C(NCCCCCCCCCNC(=O)C(F)(F)F)C(F)(F)F	-4.99%
CCOc1ccc2nc(NC(=O)Nc3cccs3)sc2c1	18%
COc1cc(NC(=O)Cc2ccc(F)cc2)cc(OC)c1OC	16.2%
Cc1nc2cc(NC(=O)N3CCCC3)ccc2n1C	-1.21%
COCCCNc1nnc(Cc2ccccc2)c2ccccc12	-31.4%
O=C(COC(=O)CCSc1ccccc1Cl)NCc1ccco1	6.44%
O=[N+]([O-])c1ccc(/C=N/Nc2nc(-c3ccccc3)c3cc(Br)ccc3n2)o1	-4.84%
Cc1cccc(C)c1NC(=O)c1ccc(CN2CCc3ccccc3C2)cc1	4.57%
CN(CC(=O)Nc1ccc(F)cc1)C(=O)COC(=O)c1cc([N+](=O)[O-])ccc1N1CCOCC1	-64.3%
CCn1c(=O)cc(OCC(=O)NCCCN2CCC(C)CC2)c2ccccc21	-8.39%
CC1CC(C)CN(C(=O)CCCn2c(=O)c3cccn3c3cccnc32)C1 (stereo not shown)	-11%
Cc1nn(-c2ccccc2)c(N)c1Sc1ccc([N+](=O)[O-])cc1	-75.2%
Clc1ccc(-c2c[n+](Cc3ccc(Cl)cc3Cl)c3n2CCCCC3)cc1.[Br-]	-66%
CCN(CC)S(=O)(=O)c1ccc(NC(=O)CNC2CCCCC2)cc1.O=C(O)C(=O)O	-7.08%
COc1ccc(CN2CCN(Cc3ccc(C)cc3)C(CCO)C2)cc1OC (stereo not shown)	-54.3%
Cn1ccnc1SCC(=O)Nc1nc2ccccc2s1	-25.1%
CCOC(=O)C1CCCN(C(=O)/C=C/c2cccc([N+](=O)[O-])c2)C1 (stereo not shown)	-41.8%
COc1ccc(S(=O)(=O)N2CCOC23CCN(S(=O)(=O)c2ccc([N+](=O)[O-])cc2)CC3)cc1	-62%
CN1CCN(C(=O)c2cc3sc4ccccc4c3s2)CC1	-15.5%
CCC1(C)Cc2ccccc2-c2nc(NCCCO)n(-c3ccccc3)c(=O)c21 (stereo not shown)	-48.6%
CCOC(=O)C1(CC2CCCCO2)CCN(S(=O)(=O)c2ccccc2)CC1 (stereo not shown)	9.64%
Cc1cccc(-c2sc(Nc3ccccc3)n[n+]2-c2ccccc2)c1.[Cl-]	-72%
Cc1ccc(-c2c[n+](CC(=O)Nc3ccccc3)c3n2CCC3)cc1.[Cl-]	-27.8%

SMILES	hERG current change (%, negative = inhibition) at 10uM
CCOc1ccccc1NC(=O)CCC(=O)Nc1ccc2nc(N3CCN(C)CC3)cc(C)c2c1	3.51%
CC(NC(=O)c1ccc(S(=O)(=O)N(C)C)cc1)c1ccc(-n2ccnc2)cc1 (stereo not shown)	-74%
Cn1ncc(C(=O)Nc2ccc(Cl)cc2)c1C(F)(F)F	-12%
COc1ccc(NC(=O)Cn2cc(C#N)c3ccccc32)cc1	15.3%
CCOC(=O)c1c(-c2ccc(C)cc2)csc1NC(=O)CCN1CCOCC1	-42.1%
COc1ccc(N2CCN(C(=O)c3ccc(NS(=O)(=O)c4ccc(F)c(F)c4)cc3)CC2)cc1	-44.3%
CCOC(=O)C1(CCC(C)C)CC(CSc2nc3ccccc3[nH]2)OC1=O (stereo not shown)	-25.2%
CCOC(=O)N1CCN(Cc2cccs2)CC1	24.3%
O=C(CCc1ccccc1)Nc1cccc(NC(=O)CCc2ccccc2)c1	-13.4%
Cc1nn(CCc2nn[nH]n2)c2nc(-c3ccccc3)cc(C(F)(F)F)c12	19.3%
CN(/N=C/c1ccncc1)c1cnc2ccccc2n1	19.3%
O=C(CN1CCC(n2nnc3cc(F)ccc32)CC1)NC1CC1	-4.99%
CCOC(=O)CNC(=S)N(CCCN1CCN(C)CC1)Cc1cccs1	-43.5%
Cc1nc2nc(C)c(CCC(=O)O)c(C)n2n1	8.07%
COc1cc(C)ccc1OCCCCNCc1ccccc1.O=C(O)C(=O)O	-0.752%
COc1cc(/C=N/Nc2nc(=O)[nH]nc2C)cc(OC)c1O	11.7%
O=C(/C=C/c1ccc(Br)cc1)NC1CCCCCC1	-4.17%
COC(=O)C(Cc1ccccc1)NC(=O)c1ccc(C)cc1 (stereo not shown)	5.08%
Cc1cc(NC(=O)C2CCCN(S(=O)(=O)c3c(C)noc3C)C2)n[nH]1 (stereo not shown)	-16.1%
COc1ccc(OCCOc2ccc(/C=C3\C(=N)N4N=C(C)SC4=NC3=O)cc2)cc1	6.54%
Cl.Fc1ccccc1C(c1nnnn1Cc1ccc2c(c1)OCO2)N1CCN(Cc2ccco2)CC1 (stereo not shown)	-56.4%
CN(CCC#N)C(=O)COC(=O)c1ccc2c(=O)n3c(nc2c1)CCC3	35%
COc1ccc(Cc2nc3c4c(ncn3n2)Oc2c(ccc3ccccc23)C4c2ccc(OC)c(OC)c2)cc1 (stereo not shown)	14.7%
COc1ccc(-n2nc(C(=O)NCC(=O)NCCN(C)C)c3ccccc3c2=O)cc1	10.7%

SMILES	hERG current change (%, negative = inhibition) at 10uM
CCOc1ccc(C(=O)N2CCc3cc(OC)c(OC)cc3C2)cc1OCC	2.45%
CCCCc1nnc(SCC(=O)Nc2nccs2)n1CC	4.93%
CC(=O)c1ccc(Nc2cc(C)nc3c(C)cccc23)cc1	-36.2%
Cc1cc(NC(=O)CCC(=O)N(CC(=O)NC2CCCC2)c2cccc(F)c2)no1	-3.17%
CCn1cc(C(=O)NC(C)C)c(=O)c2cc(F)c(N3CCN(C(=O)c4ccco4)CC3)cc21	-34.6%
COC(=O)N/N=C(\C)c1ccc(Br)cc1	11.6%
COc1ccc(CCNC(=O)CN(c2ccccc2)S(C)(=O)=O)cc1OC	-8.06%
CC(C)c1nc(SCC(=O)N2CCCCCC2)c2c(=O)n(C)c(=O)n(C)c2n1	-11.2%
COc1ccc(N2CCN(CCCNC(=S)Nc3c(C)cccc3C)CC2)cc1	-52.4%
O=C(CSc1ccc2nnc(-c3ccccn3)n2n1)Nc1ccc(F)cc1	-48.2%
Cc1ccc(NC(=O)Cn2nc(C(=O)Nc3ccc(C)cc3)ccc2=O)cc1	10.8%
CCCCn1c(N)c(N(CCC(C)C)C(=O)C2=NN(c3cc(C)ccc3C)C(=O)CC2)c(=O)[nH]c1=O	-1.89%
Cc1c(CCOC(=O)CC23CC4CC(CC(C)(C4)C2)C3)sc[n+]1Cc1ccc([N+](=O)[O-])cc1.[Br-]	-87.8%
Cc1ccc(O)c(NC(=O)c2ccc3c(c2)C(=O)N(Cc2ccco2)C3=O)c1	3.81%
CC(=O)c1csc(CS(=O)(=O)c2ccccn2)n1	5.4%
CC1=NN(C(=O)c2ccc(Cl)cc2)C(O)(c2ccccc2)C1 (stereo not shown)	22%
COc1ccccc1NC(=O)c1ccc2nc(C)c(C)nc2c1	-16.1%
CC1(C)CNC(=O)CC(C)(C)N1	4.53%
CC(C)CC(=O)Nc1ccc(-c2nc3ccccc3c(=O)[nH]2)cc1	26.7%
Cc1cc(NC(=O)CSc2nnc(-c3ccncc3)n2Cc2ccccc2)n(-c2ccccc2)n1	-58.8%
O=C(/C=C/c1ccc(OCc2c(F)cccc2Cl)cc1)N1CCOCC1	-30.1%
Cn1cc(CN2CC3C[C@@H]4CC2C[C@H](C3)C4)c(-c2ccc3c(c2)OCCO3)n1	-8.66%
Cc1ccc2cccc(S(=O)(=O)NC3CCS(=O)(=O)C3)c2n1 (stereo not shown)	-7.02%
CCCc1cc(NCCCN(C)C)n2c(nc3ccccc32)c1C#N	0.382%

SMILES	hERG current change (%, negative = inhibition) at 10uM
CCCCCc1nc2c(c(=O)c3ccccc3n2C)c(=O)n1C1CCCCCC1	1.32%
CC(C)OC(=O)c1cc(NC(=O)C2C3C=CC(O3)C2C(=O)O)cc(C(=O)OC(C)C)c1 (stereo not shown)	-1.28%
O=C(CCCN1C(=O)c2cccnc2C1=O)N1CC(=O)N(CCc2ccccc2)C(=O)C1	-9.44%
CS(=O)(=O)c1ccccc1-c1nc(-c2cc(C(F)(F)F)cc(C(F)(F)F)c2)no1	4.06%
CN1CC(=O)N=C1N.Cl	-50.1%
COc1cc(C(=O)NCCN2CCOCC2)cc(OC)c1OC	8.25%
O=C(CCCNS(=O)(=O)c1cccc2nsnc12)N1CCCCC1	10.7%
N#CCC(=O)N/N=C/c1ccccc1Cl	6.55%
S=c1[nH]nc(Cc2cccs2)n1-c1ccccc1	16.2%
Cn1c(SCC(=O)OC2CCCCC2)nnc1-c1ccco1	0.11%
CCOc1ccccc1-c1nnc(CS(=O)(=O)c2ccccc2)o1	-52.5%
CCOC(=O)C1CCN(C(=O)CCc2ccccc2)CC1	2.13%
COc1ccc(N2CCN(CC(O)COc3ccc(C)cc3C)CC2)cc1.Cl (stereo not shown)	-67.8%
Cc1cc(C)c(C(=O)CN2C(=O)NC3(CCC(C)CC3)C2=O)cc1C (stereo not shown)	11.1%
CCC(C)[C@H](NC(=O)[C@@H]1Cc2ccccc2CN1)C(=O)NCc1ccc(OC)cc1 (stereo partly shown)	-32.7%
CN(C)CCNC(=O)c1csc(Nc2cccc3ccccc23)n1	-55.4%
COc1cc(C)nc(N2CCC(C(=O)NC3CCCCC3)CC2)n1	-3.08%
COc1ccc(C(CCNCc2ccc(OC(C)C)cc2)c2ccccc2OC)cc1 (stereo not shown)	-76%
COc1cc(N)c(Cl)cc1C(=O)NC1CN2CCC1CC2.Cl.O (stereo not shown)	-11.1%
CCn1ccnc1CN(C)Cc1nc(Cc2cccc(C(F)(F)F)c2)no1	-60.8%
O=C(CN1C(=O)C(c2ccc(F)cc2)=NC12CCCC2)Nc1ccc(F)cc1	-5.39%
N#Cc1c(NC(=O)COC(=O)c2ccc(S(=O)(=O)N3CCCC3)cc2)sc2c1CCCCC2	6.38%
